Only some compounds are listed: those with a hit (about 9.3% of all), similar ones and a draw of the others.
NPC1 promoter act = qHTS Assay for NPC1 Promoter Activators; Potency, µM (doses to about 9.22 µM), for inactives: top-dose activation, usual class: activators; Huh7 NPC1 promoter luciferase reporter, 24 h; AID 485313, 2010; 320,000 tested, 2.4% active; further: % of control where 0% means no effect; nearly all actives have a fitted effect of over 60% in size
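Luciferase expression driven by the NPC1 promoter was measured in stably transfected Huh7 cells after a 24 h compound incubation, using a luciferase reagent and a luminescence read.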
ELG1 DNA repair = qHTS screen for small molecules that inhibit ELG1-dependent DNA repair in human embryonic kidney (HEK293T) cells expressing luciferase-tagged ELG1; HEK293T ELG1-luciferase reporter, luminescence, 16 h; DNA damage induced by 5-fluorouridine; Potency, µM (top dose mostly 46.1 µM), for the others: top-dose activity change, negative = inhibition, usual class: inhibitors; 330,000 tested, 2.3% active; AID 504467, 2011; further: on the % scale 0 is the no-effect control and ±100 the full control effect; nearly all actives have a fitted effect of over 55% in size
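DMSO vehicle served as the neutral condition. Each well held 2,000 cells given 5-fluorouridine plus compound; after 16 hr at 37 °C/5% CO2, ONE-Glo was added and luciferase measured 30 min later.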
SMN2 splice enh = qHTS Assay for Enhancers of SMN2 Splice Variant Expression | HEK293 SMN2-luciferase splicing reporter, luminescence, 30-36 h | Potency, µM (titrated, usually from 46.1 µM), for inactives: at the top dose activity change, positive = activation, most hits filed as activators | 210,000 tested, 2.8% active; further: % of control where 0% means no effect; nearly all actives have a fitted effect of over 55% in size
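qHTS luciferase splicing reporter: luminescence rises when SMN2 exon 7 is included in transfected HEK293 cells. Compound exposure lasted 30-36 h at 37C, with 4.5 mM final sodium butyrate as control, followed by a ONE-Glo read.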
FLuc counter = qHTS profiling assay for firefly luciferase inhibitor/activator using purifed enzyme and Km concentrations of substrates (counterscreen for miR-21 project). purified FLuc, Km substrates, luminescence inhibition. Potency, µM (titrated, usually from 57.5 µM), without a hit: at the top dose activity change, negative = inhibition, most hits filed as inhibitors. 360,000 tested, 6.9% active;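 further: plate controls were vehicle for no effect and reference inhibitor for full effect; nearly all actives have a fitted effect of over 55% in size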
Target sequence (P08659 whole entry, looked up): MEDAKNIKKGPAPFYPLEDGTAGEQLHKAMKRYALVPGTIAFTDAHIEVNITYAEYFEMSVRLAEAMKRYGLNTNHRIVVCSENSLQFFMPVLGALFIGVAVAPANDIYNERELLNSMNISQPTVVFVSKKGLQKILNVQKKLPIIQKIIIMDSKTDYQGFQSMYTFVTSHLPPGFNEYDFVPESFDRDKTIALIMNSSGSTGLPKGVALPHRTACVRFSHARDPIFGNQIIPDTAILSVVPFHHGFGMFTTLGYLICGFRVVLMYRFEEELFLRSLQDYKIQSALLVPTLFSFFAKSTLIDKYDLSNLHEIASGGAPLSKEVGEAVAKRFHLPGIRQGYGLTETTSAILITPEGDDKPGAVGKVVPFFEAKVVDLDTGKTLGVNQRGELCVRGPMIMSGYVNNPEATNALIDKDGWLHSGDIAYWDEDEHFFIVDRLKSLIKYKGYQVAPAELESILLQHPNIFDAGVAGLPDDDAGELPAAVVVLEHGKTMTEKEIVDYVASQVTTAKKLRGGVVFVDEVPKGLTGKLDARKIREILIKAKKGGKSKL
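Purified P. pyralis luciferase (10nM final) with 10uM D-luciferin and 10uM ATP (Km levels) in 50mM Tris acetate pH 7.5, 10mM Mg acetate, 0.01% Tween-20, 0.05% BSA; qHTS 6-point titration, ~60 µM downward; luminescence read.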
Rab9 prom act = qHTS Assay for Rab9 Promoter Activators; 320,000 tested, 2.8% active; Potency, µM (series often up to 9.22 µM), for the others: top-dose activation, negative = inhibition, actives largely listed as activators; Huh7 Rab9 promoter-luciferase reporter, luminescence, 24 h; further: % of control where 0% means no effect; nearly all actives have a fitted effect of over 60% in size
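Luminescence from Amplite-detected luciferase (10 minutes, ambient) reports Rab9 promoter activation. Before that, stable Rab9-luciferase Huh7 cells (1500/well, reduced-serum OP-MEM I plus 10% FBS) were exposed to compound for 24 hours at 37C.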
ELG1 genotoxic = qHTS screen for small molecules that induce genotoxicity in human embryonic kidney (HEK293T) cells expressing luciferase-tagged ELG1. Potency, µM (titrated, usually from 46 µM), inactives show top-dose activity change, positive = activation, hits mostly activators. HEK293T ELG1-luciferase reporter, luminescence, 16 h. 330,000 tested, 1.3% active. AID 504466, 2011; further: % of control where 0% means no effect; nearly all actives have a fitted effect of over 60% in size
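Quantitative HTS format in 1536-well plates. HEK293T ELG1-luciferase reporter cells receive test compound and are incubated 16 hr at 37 °C, 5% CO2; ONE-Glo added, 30 min room temperature, then luminescence read.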
Starred values were filed as active, the others as inactive; u = inconclusive; x = no result given; [ ] = remark or other dose. The call rests on the fitted dose curve; in most records, active means well fitted curve in the direction sought with a large enough effect; inconclusive means small, poorly fitted or top-dose-only effect, or another doubt; inactive means no such curve, though single readings can be large; an effect the other way counts as inactive or inconclusive. Potency means the concentration at half of the fitted maximal effect.

SMILES | NPC1 promoter act | ELG1 DNA repair | SMN2 splice enh | FLuc counter | Rab9 prom act | ELG1 genotoxic
COc1ccc(O)c(C2=Nc3ccccc3N=C(c3ccccc3)C2)c1 | 4% | u | u | 0% | 0% | -12%
COc1ccc(C2CC(c3ccccc3)=NN2C(=O)COC(=O)c2ccc(S(C)(=O)=O)cc2)cc1 (configuration not stated) | -1% | u | x | 2% | -2% | 0%
O=C(N/N=C\c1ccc(Oc2ccccc2)cc1)c1csnn1 | 3.5µM* | u | 16µM* | 2.7µM* | 2.2µM* | u
O=C(CSc1nc2ccccc2c(=O)n1NC(=O)c1ccccc1)c1ccccc1 | u | u | u | 12µM* | 3.5µM* | u
CCCCn1nc(NC(=O)c2cccs2)c2cc3cc(OC)ccc3nc21 | -1% | u | 9% | 19µM* | -6% | 0%
Fc1ccccc1/C=N/Nc1ccc(Cl)nn1 | u | u | x | 11µM* | u | u
COc1ccc(/C=N/N2CCN(c3ccccc3OC)CC2)cc1Br | 21% | u | x | 15µM* | 22% | 12%
Cc1cccc(-c2noc(CCC(=O)NCCc3ccccc3)n2)c1 | -5% | 1% | x | -2% | -7% | -2%
Clc1ccc(-c2nc3ccccc3[nH]2)cn1 | u | u | x | 19µM* | u | 10%
COc1ccc(C(=O)CN2C(=O)NC3(CCCc4ccccc43)C2=O)c(OC)c1 (configuration not stated) | -2% | -6% | x | 5% | -2% | -8%
O=C(c1cccc(N2C(=O)C3C4C=CC(C4)C3C2=O)c1)N1CCN(c2ccc(F)cc2)CC1 (configuration not stated) | 2% | u | x | 0% | -8% | -6%
CCCn1cc(SCC(=O)Nc2nnc(C)s2)c2ccccc21 | -6% | -13% | 12% | 4% | -6% | 8%
CC(C)(C)n1cnc2cc(NCc3ccccc3O)ccc21 | 28% | u | x | 12µM* | 8% | 17%
Brc1ccc(-c2cn3cccnc3n2)cc1 | u | u | 7.9µM* | 8.5µM* | 2.2µM* | 2.9µM*
Cc1nn(-c2ccccc2)c(Cl)c1/C=N/NC(=O)C1COc2ccccc2O1 (configuration not stated) | -2% | -28% | 0% | 7.6µM* | -1% | 3%
Cc1ccc(CNC(=O)c2ccc3c(=O)[nH]c4c(C(=O)NCC5CCCO5)sc(=S)n4c3c2)cc1 (configuration not stated) | -2% | 8% | -5% | 19µM* | 1% | -10%
CSc1ccc(NC(=O)Nc2cc(C)ccn2)cc1 | 0.5µM* | u | 1.6µM* | 0.3µM* | 0.45µM* | u
CC1=NN(c2ccccc2)C(=O)/C1=C/c1cn(C)c2ccccc12 | 2% | -15% | x | 6µM* | 14% | -2%
CCc1ccc(NC(=O)CSc2nnc3[nH]c(=O)cc(-c4ccccc4)n23)cc1 | x | x | x | 1.5µM* | x | x
Cc1ccc(-c2nnc(SCC(=O)N/N=C/c3ccc(C)s3)n2-c2ccccc2)cc1 | -3% | 23µM* | 4% | 2% | 7% | -5%
O=c1c(Cl)c(Nc2cccc(Cl)c2)cnn1-c1nc2ccccc2s1 | u | u | 10µM* | 4.8µM* | u | u
N#Cc1ccccc1NCC(=O)N1CCN(S(=O)(=O)c2ccccc2)CC1 | -3% | -11% | x | 1% | -6% | -1%
COc1ccc(CC(=O)Nc2ccccc2-c2ccccc2)cc1OC | 0% | -27% | x | 3% | -10% | -27%
COc1ccc(C(=O)Nc2ccc(-c3nnn(CC(=O)N4CCN(C(=O)c5ccco5)CC4)n3)cc2)cc1 | 2% | u | -13% | 13µM* | 1% | -7%
Cc1ccc(N2CCN(C(=O)c3ccc(Nc4nc5ccccc5n5nnnc45)cc3)CC2)c(C)c1 | x | x | 6% | 2% | x | x
SMILES | NPC1 promoter act | ELG1 DNA repair | SMN2 splice enh | FLuc counter | Rab9 prom act | ELG1 genotoxic
O=C(O)c1ccc(Nc2cnc3ccccc3n2)cc1 | u | u | 229% | 13µM* | 2.8µM* | u
COc1ccc(/C(N)=N/OC(=O)c2ccc(C)c([N+](=O)[O-])c2)cc1 | 20% | u | -2% | 19µM* | 21% | u
CCOC(=O)C1CCN(C(=O)/C=C/c2ccc(OC)cc2)CC1 | 0.71µM* | u | 6.3µM* | 7.6µM* | 0.32µM* | 4.1µM*
Brc1ccc(-c2nc3ccccn3c2Nc2ccc3c(c2)OCCO3)o1 | x | x | u | 13µM* | x | x
Cc1c(Cl)cccc1NC(=O)Nc1nnc(N2CCCCCC2)s1 | x | x | x | 1% | x | x
C/C(CC(=O)N1CCN(C=O)CC1)=N\NC(=O)c1cc2ccccc2cc1O | -3% | 1% | 16% | 21µM* | -5% | 0%
CN(C)c1ccc(CC(=O)c2nc3ccccc3s2)cc1 | u | u | -6% | 8.5µM* | 2.5µM* | u
CN1CCc2c(sc3c2C(=O)NC(c2ccccc2)N3)C1 (configuration not stated) | 4% | u | 13% | u | 11% | 0%
Brc1cc2c(cc1Br)OCCOCCOCCOCCO2 | -2% | -9% | -9% | 2% | -2% | -14%
CCOC(=O)c1sc(/N=C/c2c(O)ccc3ccccc23)cc1C | 3% | u | -34% | 19µM* | 2% | 0%
O=C(O)c1ccc(N/N=C/c2ccnc3ccccc23)cc1 | 0.56µM* | u | x | 1.3µM* | u | u
CCn1nc(NS(=O)(=O)c2cccc3nonc23)c2cc3ccc(C)cc3nc21 | 1% | 23% | x | 30µM* | 3% | 4%
CN(C)c1ncc(C(=O)NCc2ccccc2Cl)cn1 | x | x | x | 0% | x | x
CC(C)(C)c1ccc(C(=O)O/N=C(\N)c2ccccc2)cc1 | -16% | u | x | 0.76µM* | -12% | u
COc1ccc(Cl)cc1NC(=O)C(C)N1CCN(c2ccccn2)CC1 (configuration not stated) | -2% | u | x | 2% | 11% | -6%
O=C(COC(=O)c1cccs1)Nc1nnc(-c2ccccc2)o1 | -2% | 26% | x | -8% | 1% | 22%
c1ccc(-c2nc(-c3nccc4ccccc34)oc2-c2ccccc2)cc1 | u | u | x | 6µM* | 3.2µM* | u
COc1ccc(NC(=O)c2ccc(=O)[nH]c2)cc1S(=O)(=O)N1CCCCC1 | -1% | 16% | 3% | -1% | 2% | 3%

Screens: PubChem BioAssay, National Center for Advancing Translational Sciences (NCATS)
